In PubChem BioAssay (EPA / NIEHS):
Records with an inconclusive call do not appear. Activity calls are given as the source filed them. Rule for the calls: active = hit-call score of the fitted dose curve at least 0.9, where 1 is the maximum; inconclusive = response in the unintended direction; inactive = score below 0.9.

What was measured:
PGR (gene 5241) = PGR (gene 5241) (UniProt P06401); experiment: NVS_NR_hPR: NovaScreen (NVS) Nuclear Receptor Binding Assay for human Progestron Receptor (PR) (AID 2283360);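 note: active means loss of bound radioligand signal versus DMSO baseline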
Chain of PGR (gene 5241) (P06401 whole entry, looked up): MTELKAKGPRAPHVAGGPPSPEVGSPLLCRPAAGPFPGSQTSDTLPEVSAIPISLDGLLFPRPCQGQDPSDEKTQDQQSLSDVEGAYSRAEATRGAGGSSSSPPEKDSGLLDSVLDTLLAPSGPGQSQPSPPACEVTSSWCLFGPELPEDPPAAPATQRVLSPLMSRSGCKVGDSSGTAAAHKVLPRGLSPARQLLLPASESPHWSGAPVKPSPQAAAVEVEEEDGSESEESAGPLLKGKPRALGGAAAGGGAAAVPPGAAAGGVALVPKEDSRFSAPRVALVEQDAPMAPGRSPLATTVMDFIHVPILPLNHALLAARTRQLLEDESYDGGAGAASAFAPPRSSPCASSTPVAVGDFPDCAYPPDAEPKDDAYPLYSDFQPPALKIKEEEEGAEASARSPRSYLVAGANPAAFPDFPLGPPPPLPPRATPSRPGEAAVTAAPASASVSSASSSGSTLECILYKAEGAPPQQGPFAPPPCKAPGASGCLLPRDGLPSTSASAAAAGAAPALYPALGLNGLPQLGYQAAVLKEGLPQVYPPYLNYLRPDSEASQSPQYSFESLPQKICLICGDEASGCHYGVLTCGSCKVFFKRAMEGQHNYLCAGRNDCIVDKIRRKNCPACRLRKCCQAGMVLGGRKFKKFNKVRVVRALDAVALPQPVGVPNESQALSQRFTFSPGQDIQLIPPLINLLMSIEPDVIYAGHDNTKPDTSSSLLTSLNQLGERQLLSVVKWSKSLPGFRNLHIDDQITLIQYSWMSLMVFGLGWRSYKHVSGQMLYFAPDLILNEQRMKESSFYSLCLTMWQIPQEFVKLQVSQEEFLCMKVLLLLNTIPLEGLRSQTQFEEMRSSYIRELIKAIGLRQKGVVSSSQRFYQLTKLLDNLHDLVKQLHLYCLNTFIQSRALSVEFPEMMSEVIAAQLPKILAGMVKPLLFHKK
In short: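 Competitive displacement of a labelled radioligand from T47D-derived receptor protein is measured in a cell-free format. Initial testing uses 25 uM in duplicate, with positive and negative controls on every plate.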

[1] = target: Retinoic acid receptor alpha (Homo sapiens) (UniProt P10276); experiment: NVS_NR_hRARa_Agonist: NovaScreen (NVS) Nuclear Receptor Binding Assay for human Retinoic Acid Alpha Receptor Agonism (RAR) (AID 2283361)
Chain of Retinoic acid receptor alpha (Homo sapiens) (P10276 whole entry, looked up): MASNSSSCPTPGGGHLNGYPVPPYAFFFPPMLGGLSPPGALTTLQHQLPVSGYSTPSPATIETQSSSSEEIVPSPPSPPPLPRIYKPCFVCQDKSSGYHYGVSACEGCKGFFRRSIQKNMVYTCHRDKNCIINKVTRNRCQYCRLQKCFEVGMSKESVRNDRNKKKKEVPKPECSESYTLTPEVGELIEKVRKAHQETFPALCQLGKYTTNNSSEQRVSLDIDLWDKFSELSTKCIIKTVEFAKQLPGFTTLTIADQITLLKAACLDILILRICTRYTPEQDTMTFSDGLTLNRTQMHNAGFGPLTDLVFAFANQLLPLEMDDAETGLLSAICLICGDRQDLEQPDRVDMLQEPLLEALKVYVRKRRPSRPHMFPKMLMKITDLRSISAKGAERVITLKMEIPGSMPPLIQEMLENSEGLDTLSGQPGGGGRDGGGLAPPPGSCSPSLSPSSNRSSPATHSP
In short: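 Cell-free TR-FRET binding read-out with extracted human RARα protein, read 2 h after compound addition. Gain of signal scored against DMSO baseline. Primary screen at a single 25 uM in duplicate; actives then retested in concentration series.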

[2] = target: Estrogen receptor beta (Homo sapiens) (UniProt Q92731); experiment: OT_ER_ERbERb_0480: Odyssey Thera (OT) 8-hour HEK293T Protein-Complementation Assay for Estrogen Receptor-beta/-beta Homodimer (AID 2283357);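 note: active means signal gain over DMSO baseline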
Chain of Estrogen receptor beta (Homo sapiens) (Q92731 whole entry, looked up, the tested form may be a part): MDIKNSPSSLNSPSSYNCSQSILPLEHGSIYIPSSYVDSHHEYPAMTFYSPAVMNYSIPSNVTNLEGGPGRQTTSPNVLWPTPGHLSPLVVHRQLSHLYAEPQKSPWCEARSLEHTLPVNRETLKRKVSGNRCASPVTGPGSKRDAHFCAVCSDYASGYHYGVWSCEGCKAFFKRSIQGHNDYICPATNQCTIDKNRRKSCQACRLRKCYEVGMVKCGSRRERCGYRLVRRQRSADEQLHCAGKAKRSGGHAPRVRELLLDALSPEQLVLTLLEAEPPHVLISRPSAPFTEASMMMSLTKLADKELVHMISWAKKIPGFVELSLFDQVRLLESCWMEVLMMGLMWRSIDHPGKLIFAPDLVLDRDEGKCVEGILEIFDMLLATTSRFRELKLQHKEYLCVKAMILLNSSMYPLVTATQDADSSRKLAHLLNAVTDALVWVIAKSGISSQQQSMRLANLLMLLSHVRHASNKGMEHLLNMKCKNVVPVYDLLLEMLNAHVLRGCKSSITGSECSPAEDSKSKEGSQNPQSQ
In short: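 Readout: increase in mean fluorescence intensity (nucleus for agonists; nucleus plus cytoplasm for antagonists) relative to DMSO, from a reporter-fragment complementation of human ER-beta LBD homodimer in HEK293T cells dosed 8 hours.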

[3] = target: Estrogen receptor (Homo sapiens) (UniProt P03372); experiment: OT_ER_ERaERa_1440: Odyssey Thera (OT) 24-hour HEK293T Protein-Complementation Assay for Estrogen Receptor-alpha/-alpha Homodimer (AID 2283349);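 note: hits raise fluorescence above DMSO for agonists and antagonists alike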
Chain of Estrogen receptor (Homo sapiens) (P03372 whole entry, looked up, the tested form may be a part): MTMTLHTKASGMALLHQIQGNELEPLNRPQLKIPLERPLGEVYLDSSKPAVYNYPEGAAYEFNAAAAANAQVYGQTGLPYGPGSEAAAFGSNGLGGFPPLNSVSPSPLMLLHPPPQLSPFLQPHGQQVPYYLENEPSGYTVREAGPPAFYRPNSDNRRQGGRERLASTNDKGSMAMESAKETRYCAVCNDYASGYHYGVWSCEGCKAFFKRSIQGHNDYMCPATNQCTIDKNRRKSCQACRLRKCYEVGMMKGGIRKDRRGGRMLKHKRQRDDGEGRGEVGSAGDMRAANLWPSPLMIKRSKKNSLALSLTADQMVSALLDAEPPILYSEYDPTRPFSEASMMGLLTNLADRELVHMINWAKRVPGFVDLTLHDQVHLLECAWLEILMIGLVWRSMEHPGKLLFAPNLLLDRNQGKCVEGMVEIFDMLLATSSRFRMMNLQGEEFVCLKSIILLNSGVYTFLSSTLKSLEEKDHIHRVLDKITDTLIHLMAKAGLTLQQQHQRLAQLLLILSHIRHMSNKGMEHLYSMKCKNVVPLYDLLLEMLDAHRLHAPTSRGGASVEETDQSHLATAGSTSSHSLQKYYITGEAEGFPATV
In short: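 Readout is the rise in mean fluorescence from reporter fragment complementation when ERα LBD (aa 310-547) units dimerize in HEK293T cells. Measured 24 h after dosing and analysed as increase over DMSO control.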

[4] = target: T1, Estrogen receptor (Homo sapiens) + Estrogen receptor beta (Homo sapiens) (UniProt P03372+Q92731); experiment: OT_ER_ERaERb_0480: Odyssey Thera (OT) 8-hour HEK293T Protein-Complementation Assay for Estrogen Receptor-alpha/-beta Heterodimer (AID 2283352)
T1 sequence (P03372 whole entry, looked up, the tested form may be a part): as above
T1 sequence (Q92731 whole entry, looked up, the tested form may be a part): as the sequence (Q92731 whole entry, looked up, the tested form may be a part) above
In short: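 HEK293T protein-fragment complementation assay of ER-alpha/ER-beta LBD heterodimerisation, read 8 h after dosing. Mean nuclear/cytoplasmic fluorescence intensity measured by laser scanning cytometry; gain of signal fitted relative to DMSO.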

[5] = target: T1, Estrogen receptor (Homo sapiens) + Estrogen receptor beta (Homo sapiens); experiment: OT_ER_ERaERb_1440: Odyssey Thera (OT) 24-hour HEK293T Protein-Complementation Assay for Estrogen Receptor-alpha/-beta Homodimer (AID 2283356);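 note: heteromer of ER alpha and ER beta binding domains; hits raise reporter fluorescence and both agonists and antagonists give an increase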
In short: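 HEK293T stably expressing a PCA of ER alpha LBD (aa 310-547) and ER beta LBD (aa 263-489). After 24 h compound exposure, mean fluorescence intensity in nucleus (agonists) or nucleus and cytoplasm (antagonists) measured by laser scanning cytometry versus vehicle.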

[6] = target: human Peroxisome Proliferator-activated Receptor alpha (PPARa), PPARA (gene 5465) (UniProt Q07869); experiment: NVS_NR_hPPARa: NovaScreen (NVS) Nuclear Receptor Binding Assay for human Peroxisome Proliferator-activated Receptor alpha (PPARa) (AID 2283359);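 note: activity means loss of TR-FRET signal versus DMSO baseline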
Chain of human Peroxisome Proliferator-activated Receptor alpha (PPARa), PPARA (gene 5465) (Q07869 whole entry, looked up): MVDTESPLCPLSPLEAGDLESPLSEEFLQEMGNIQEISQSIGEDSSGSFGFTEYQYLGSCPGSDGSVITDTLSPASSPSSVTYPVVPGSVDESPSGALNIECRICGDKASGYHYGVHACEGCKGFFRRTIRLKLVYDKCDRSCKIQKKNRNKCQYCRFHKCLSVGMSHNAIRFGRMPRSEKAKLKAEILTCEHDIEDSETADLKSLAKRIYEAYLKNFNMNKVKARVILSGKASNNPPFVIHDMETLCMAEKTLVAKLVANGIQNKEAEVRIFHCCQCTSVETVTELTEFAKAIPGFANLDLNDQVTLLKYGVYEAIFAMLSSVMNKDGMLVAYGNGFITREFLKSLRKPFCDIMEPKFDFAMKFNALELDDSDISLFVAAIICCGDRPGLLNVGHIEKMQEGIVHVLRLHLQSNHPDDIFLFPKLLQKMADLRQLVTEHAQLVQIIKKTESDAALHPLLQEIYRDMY
In short: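 Cell-free binding assay with extracted human protein, read by TR-FRET 1 h after chemical dosing. Loss of signal relative to DMSO baseline indicates binding. Primary screen used duplicate single concentration (25 uM); actives followed up in concentration series.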

[7] = target: Glucocorticoid receptor (Homo sapiens) (UniProt P04150); experiment: NVS_NR_hGR: NovaScreen (NVS) Nuclear Receptor Binding Assay for human Glucocorticoid Receptor (GR) (AID 2283363)
In short: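 Cell-free radioligand binding with extracted receptor protein, read by filter-based scintillation counting 16 hours after dosing. Loss of specific signal versus DMSO baseline was scored. Primary screen ran in duplicate at 25 uM; actives were followed up in concentration series.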

[8] = target: Androgen Receptor/SRC-1 Co-activator, AR (gene 367) (UniProt P10275); experiment: OT_AR_ARSRC1_0960: Odyssey Thera (OT) 16-hour HEK293T Protein-Complementation Assay for Androgen Receptor/SRC-1 Co-activator (AID 2283353);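 note: actives raise the signal above DMSO so potency reflects increased AR and SRC-1 complex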
Chain of Androgen Receptor/SRC-1 Co-activator, AR (gene 367) (P10275 whole entry, looked up, the tested form may be a part): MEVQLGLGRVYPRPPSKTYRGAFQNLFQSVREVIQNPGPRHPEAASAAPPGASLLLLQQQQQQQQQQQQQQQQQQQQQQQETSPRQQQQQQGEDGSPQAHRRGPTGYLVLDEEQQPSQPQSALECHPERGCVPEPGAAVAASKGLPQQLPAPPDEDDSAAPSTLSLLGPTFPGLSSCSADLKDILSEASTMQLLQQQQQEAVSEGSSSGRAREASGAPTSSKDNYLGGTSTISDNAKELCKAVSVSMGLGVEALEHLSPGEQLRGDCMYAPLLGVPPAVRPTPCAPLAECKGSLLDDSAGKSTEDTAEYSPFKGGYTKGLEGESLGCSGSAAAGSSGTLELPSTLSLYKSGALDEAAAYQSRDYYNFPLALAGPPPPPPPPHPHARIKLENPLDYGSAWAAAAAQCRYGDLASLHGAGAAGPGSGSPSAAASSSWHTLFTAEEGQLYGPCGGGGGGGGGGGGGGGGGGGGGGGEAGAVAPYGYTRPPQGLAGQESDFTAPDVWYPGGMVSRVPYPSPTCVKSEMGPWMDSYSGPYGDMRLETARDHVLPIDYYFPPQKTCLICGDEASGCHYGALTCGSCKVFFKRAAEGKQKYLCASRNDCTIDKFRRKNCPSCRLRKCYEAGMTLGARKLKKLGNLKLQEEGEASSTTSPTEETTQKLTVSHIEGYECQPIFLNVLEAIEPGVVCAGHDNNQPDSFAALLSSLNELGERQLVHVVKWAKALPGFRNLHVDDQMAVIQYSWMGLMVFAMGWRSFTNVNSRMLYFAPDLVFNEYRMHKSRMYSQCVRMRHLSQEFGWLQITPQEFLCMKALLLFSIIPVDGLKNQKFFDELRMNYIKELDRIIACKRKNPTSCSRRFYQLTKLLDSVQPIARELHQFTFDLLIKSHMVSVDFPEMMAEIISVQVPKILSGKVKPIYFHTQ
In short: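 HEK293T cells stably expressing AR and SRC-1 fused to Venus YFP fragments, imaged 16 h after dosing. Nuclear/cytoplasmic fluorescence ratio at 488 nm from at least 400 cells per image; gain of signal relative to DMSO.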

[9] = target: Androgen Receptor/SRC-1 Co-activator, AR (gene 367) (UniProt P10275); experiment: OT_AR_ARSRC1_0480: Odyssey Thera (OT) 8-hour HEK293T Protein-Complementation Assay for Androgen Receptor/SRC-1 Co-activator (AID 2283354);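 note: hits raise the complementation signal above DMSO so AC50 marks enhancers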
In short: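 HEK293T cells stably expressing AR and SRC-1 fused to split Venus YFP fragments via (Gly4Ser)2 linkers were read 8 h after compound dosing. Complementation was imaged at 488 and 635nm, and nuclear/cytoplasmic fluorescence ratio (488nm) was taken over ≥400 cells; gain-of-signal versus DMSO.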

[10] = target: Retinoic acid receptor alpha (Homo sapiens) (UniProt P10276); experiment: NVS_NR_hRAR_Antagonist: NovaScreen (NVS) Nuclear Receptor Binding Assay for human Retinoic Acid Alpha Receptor Antagonism (RAR) (AID 2283358)
In short: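 Cell-free TR-FRET binding assay on extracted receptor protein, run in antagonist mode; signal read 2 hours after chemical dosing. Loss of signal was fitted relative to DMSO baseline. Screened at 25 uM in duplicate, actives followed up in concentration series.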

[11] = target: human Thyroid Receptor Alpha (TRa), THRA (gene 7067) (UniProt P10827); experiment: NVS_NR_hTRa_Antagonist: NovaScreen (NVS) Nuclear Receptor Binding Assay for human Thyroid Receptor Alpha Antagonism (TRa) (AID 2283362);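 note: activity is loss of signal relative to DMSO baseline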
In short: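 Cell-free AlphaLISA chemiluminescent binding read 1 h after dosing, antagonist mode; signal loss versus DMSO baseline. Primary screen in duplicate at 25 uM, then concentration series for actives.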

[12] = target: Estrogen receptor (Homo sapiens) (UniProt P03372); experiment: OT_ER_ERaERa_0480: Odyssey Thera (OT) 8-hour HEK293T Protein-Complementation Assay for Estrogen Receptor-alpha/-alpha Homodimer (AID 2283351);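 note: rise in fluorescence from reassembled reporter fragments on ERα LBD homodimer in nucleus or whole cell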
In short: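 The readout is complementation of fragments fused to the human ER alpha ligand-binding domain (aa 310-547), stably expressed in HEK293T cells. After 8 h of exposure, the increase in nuclear/cytoplasmic fluorescence was measured by laser scanning cytometry and fitted relative to DMSO.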

[13] = target: Bile acid receptor (Homo sapiens) (UniProt Q96RI1); experiment: NVS_NR_hFXR_Antagonist: NovaScreen (NVS) Nuclear Receptor Binding Assay for human Farnesoid X Receptor Antagonism (FXR) (AID 2283350)
In short: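 Cell-free TR-FRET ligand-binding read-out on human FXR (NR1H4) in antagonist mode, measured 1 h after dosing. Primary screen in duplicate at 25 uM, actives retested in concentration series; signal loss scored versus DMSO.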

## CC(C)(O)c1coc(S(=O)(=O)NC(=O)Nc2c3c(cc4c2CCC4)CCC3)c1
PGR (gene 5241)
  outcome: inactive

## CC(C)CCCCCCCOC(=O)CCCCC(=O)OCCCCCCCC(C)C
[1]
  outcome: inactive

## CC(O)CN(CCN(CC(C)O)CC(C)O)CC(C)O (stereo unspecified)
[2]
  outcome: inactive

## CCCC(=O)OCC
[3]
  outcome: inactive
[4]
  outcome: inactive
[5]
  outcome: inactive

## O=C1CCCCCN1
[2]
  outcome: inactive

## CN(C)c1ccc(Cc2ccc(N(C)C)cc2)cc1
[2]
  outcome: inactive
[6]
  outcome: inactive

## CCOC(=O)c1ccc(C2CCC(NC[C@H](O)COc3ccc(O)c(NS(C)(=O)=O)c3)CC2)cc1 (stereo partly specified)
[6]
  outcome: inactive
[7]
  outcome: inactive

## O=C(CCCCCCCCc1cccnc1)N1CCC(C=C(c2ccccc2)c2ccccc2)CC1
[8]
  AC50: 27.5 µM (active)
[9]
  outcome: inactive
[2]
  outcome: inactive
[10]
  outcome: inactive

## Cn1c(=O)c2c(ncn2C)n(C)c1=O
[1]
  outcome: inactive

## CNCc1ccc(NC(=O)c2c[nH]c3c2C(=O)CCC3)cc1
PGR (gene 5241)
  outcome: inactive

## COC(=O)c1ccccc1O
[3]
  outcome: inactive
[4]
  outcome: inactive
[5]
  outcome: inactive

## COCCOCCOCCOC
[2]
  outcome: inactive

## Cc1ccc(O)cc1
[8]
  outcome: inactive
[9]
  outcome: inactive

## CCCN(C1CCN(C(=O)C2CCNCC2)CC1)[C@@H]1CCc2ccc(OC)cc2C1
[8]
  outcome: inactive
[9]
  outcome: inactive

## Cc1[nH]cnc1C[C@H]1CCc2c(C)c3ccccc3n2C1=O
[11]
  outcome: inactive

## Clc1nc(Cl)c(Cl)c(Cl)c1Cl
[1]
  outcome: inactive

## Cc1c(-c2cccnc2)c2ccccc2n1CCCCC(=O)O
PGR (gene 5241)
  outcome: inactive

## CCCCC(CC)COC(=O)c1ccc(C(=O)OCC(CC)CCCC)cc1 (stereo unspecified)
[8]
  outcome: inactive
[9]
  outcome: inactive
[6]
  AC50: 25 µM (active)

## O=C(O)c1cccc(Oc2ccccc2)c1
[3]
  outcome: inactive
[12]
  outcome: inactive
[10]
  outcome: inactive
[6]
  outcome: inactive

## CC(=O)OC[C@H]1O[C@@](COC(C)=O)(O[C@H]2O[C@H](COC(C)=O)[C@@H](OC(C)=O)[C@H](OC(C)=O)[C@H]2OC(C)=O)[C@@H](OC(C)=O)[C@@H]1OC(C)=O
[2]
  outcome: inactive

## CCOCCO
[2]
  outcome: inactive

## CCNc1ccccc1
[8]
  outcome: inactive
[9]
  outcome: inactive

## Fc1ccccc1[C@@H](F)COC1CCC(Nc2ncnc3[nH]ncc23)CC1 (stereo partly specified)
[8]
  AC50: 33.2 µM (active)
[9]
  AC50: 50 µM (active)
[6]
  outcome: inactive

## CC1(C)C(=O)N(Br)C(=O)N1Br
[8]
  outcome: inactive
[9]
  outcome: inactive
[2]
  outcome: inactive

## O=c1[nH]c2ccc(S(=O)CCN3CCC(Cc4ccc(F)cc4)CC3)cc2o1 (stereo unspecified)
[3]
  outcome: inactive
[12]
  outcome: inactive
[5]
  outcome: inactive
PGR (gene 5241)
  outcome: inactive

## C1N2CN3CN1CN(C2)C3
[8]
  outcome: inactive
PGR (gene 5241)
  outcome: inactive

## CCCCCCCCCCCCCCCO
[6]
  outcome: inactive

## CC(C)c1cccc(C(C)C)c1N1C(=O)c2ccc(O)cc2C1=O
[13]
  AC50: 41.1 µM (active)

## On1ccccc1=S
[11]
  AC50: 9.11 µM (active)

## COC(=O)CC(=O)OC
[3]
  outcome: inactive
[12]
  outcome: inactive
[4]
  outcome: inactive
[5]
  outcome: inactive
PGR (gene 5241)
  outcome: inactive

## CC(=O)OCCC(C)C
[2]
  outcome: inactive
PGR (gene 5241)
  outcome: inactive

## CC(C)CCCCCCOC(=O)c1ccc(C(=O)OCCCCCCC(C)C)c(C(=O)OCCCCCCC(C)C)c1
[2]
  outcome: inactive

## Cc1ccc(S(=O)(=O)O)cc1C
[3]
  outcome: inactive
[12]
  outcome: inactive
PGR (gene 5241)
  outcome: inactive

## O=C1OC(=O)C2C3C=CC(C3)C12 (stereo unspecified)
[10]
  outcome: inactive
